Data from PubChem BioAssay (Tox21).
Inconclusive results are not listed. Active and inactive are the calls of the source. Unless noted, calls come from the whole dose curve; as a rule, active = well fitted curve in the direction sought with a large enough effect in the repeat runs; inconclusive = weak or mixed curves; inactive = no such curve, though single readings can be large; an effect the other way counts as inactive or inconclusive.

Assays:
[1] = qHTS assay to identify small molecule agonists of the vitamin D receptor (VDR) signaling pathway - cell viability counter screen (AID 743224); note: series mostly up to about 63 µM; nearly all actives have a fitted effect of over 50% in size
Summary of the method: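 Counter screen for cytotoxicity: VDR-bla cells at 2,000 cells/well, 16 h compound exposure, then CellTiter-Glo luminescence after the beta-lactamase measurement.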

[2] = qHTS assay to identify small molecule agonists of the NFkB signaling pathway (AID 1159509; active = well fitted curve in the direction sought with a large enough effect in the signal ratio in the repeat runs, not every such curve was filed as active; the % refers to the signal ratio; note: series mostly up to about 61 µM)
Summary of the method: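 Beta-lactamase reporter assay run in quantitative high-throughput format on an NF-kB-responsive ME-180 line, with 5 hr compound treatment and a FRET-based blue/green fluorescence readout.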

[3] = qHTS assay to identify small molecule agonists of the NFkB signaling pathway - cell viability counter screen (AID 1159515; calls by dose curve; note: series mostly up to about 61 µM; nearly all actives have a fitted effect of over 55% in size)
Summary of the method: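 Counter screen run alongside the NFkB-bla agonist assay: ME-180 reporter cells exposed to compounds for 5 hr, then lysed with CellTiter-Glo in the same wells. Luminescence, read after 30 min, reflects viable cells.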

[4] = qHTS assay to identify small molecule agonists of the endoplasmic reticulum stress response signaling pathway (AID 1159516; active = well fitted activation curve with a large enough effect in the signal ratio in the repeat runs, not every such curve was filed as active; the % refers to the signal ratio)
Summary of the method: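 For this screen, HeLa cells stably carrying beta-lactamase under the ER stress response element received test compounds, positive controls or DMSO for 5 hr at 37 C; B/G FRET substrate was then added and dual-wavelength emission recorded.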

[5] = qHTS assay to identify small molecule agonists of the endoplasmic reticulum stress response signaling pathway - cell viability counter screen (AID 1159517; calls by dose curve; note: series mostly up to about 61 µM; nearly all actives have a fitted effect of over 50% in size)
Summary of the method: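 After overnight attachment, ESRE-bla HeLa cells were treated with Tox21 library compounds for 5 hr. CellTiter-Glo luminescence, read 30 min post-addition at room temperature, reported viability.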

[6] = qHTS assay to identify small molecule antagonists of the retinoid-related orphan receptor gamma (ROR-gamma) signaling pathway - cell viability counter screen (AID 1159520); note: nearly all actives have a fitted effect of over 50% in size
Summary of the method: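 Cytotoxicity was read from cellular ATP (CellTiter-Glo luminescence) after 16 hr at 37 C with 1 uM doxycycline induction. The inducer was added 2 hr after compound transfer to Tet-on ROR gamma CHO cells.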

[7] = molecular target: Nuclear receptor ROR-gamma (Homo sapiens) (UniProt P51449); assay: qHTS assay to identify small molecule antagonists of the retinoid-related orphan receptor gamma (ROR-gamma) signaling pathway (AID 1159521;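 note: CHO cells with doxycycline inducible ROR-gamma driving an RORE luciferase reporter; top concentration of the series differs between compounds; nearly all actives have a fitted effect of over 50% in size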)
Summary of the method: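 Inducible-expression reporter assay: doxycycline (1 uM final) switched on RORγ in CHO cells bearing a ROR response element-luciferase construct, with test compounds present from 2 h beforehand. Decreased luminescence after 16 h defined antagonist activity.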

[8] = qHTS assay to identify small molecule agonists of the AP-1 signaling pathway - cell viability counter screen (AID 1159525; calls by dose curve; note: nearly all actives have a fitted effect of over 55% in size)
Summary of the method: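 Intracellular ATP by Cell Titer Glo luminescence (30 min, RT) in the same ME-180 AP-1-bla wells after the 5 h compound exposure at 37 °C. Normalised to tetra n-octyl ammonium bromide and DMSO controls.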

[9] = qHTS assay to identify small molecule agonists of the AP-1 signaling pathway (AID 1159526; calls by dose curve)
[10] = qHTS assay to identify small molecule agonists of the RXR signaling pathway - cell viability counter screen (AID 1159529)
Summary of the method: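 Counter screen: CellTiter-Glo luminescence. Cells: RXR-alpha-UAS-bla HEK 293T. Medium: 2% charcoal-stripped FBS. Treatment: 16 h, 37 C. Reagent incubation: 30 min, RT.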

[11] = qHTS assay to identify small molecule antagonists of the retinoid acid receptor (RAR) signaling pathway - cell viability counter screen (AID 1159551); note: nearly all actives have a fitted effect of over 35% in size
Summary of the method: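 Measured by luminescent ATP detection, viability reflects C3RL4 cells treated 6 h at 37 C with test chemicals in the presence of 1 uM (final) retinol.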

[12] = qHTS assay to identify small molecule antagonists of the vitamin D receptor (VDR) signaling pathway - cell viability counter screen (AID 743225); note: nearly all actives have a fitted effect of over 50% in size
Summary of the method: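 Same-well multiplex: following 16 h treatment of HEK 293T cells carrying a UAS-driven beta-lactamase reporter with compound and agonist (3 nM final), and a 2 h FRET substrate step, CellTiter-Glo was added and luminescence read after 30 min.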

[13] = qHTS assay to identify small molecule antagonists of the retinoic acid receptor (RAR) signaling pathway (AID 1159552; note: nearly all actives have a fitted effect of over 50% in size)
Summary of the method: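 Antagonism of retinol-induced RARE reporter activity was measured in C3RL4 cells. Exposure to compounds and 1 uM final retinol lasted 6 hr at 37 C, with luminescence as endpoint.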

[14] = qHTS assay to identify small molecule agonists of the retinoic acid receptor (RAR) signaling pathway (AID 1159553); note: potency is the fitted concentration of half-maximal effect
Summary of the method: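 6 hr compound exposure (DMSO vehicle) of overnight-plated C3RL4 RARE-luc cells at 37 C; luminescence quantified after 30 min RT with luciferase reagent.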

Measured: Potency

COc1ncc(F)c2nc(S(=O)(=O)Nc3c(F)cccc3F)nn12
not listed: [12] | [13] | [14]
inactive: all other assays above

COc1ccc2c(c1OC)CN1CCc3cc4c(cc3C1C2)OCO4 (stereo not given)
not listed: [12] | [13] | [14]
inactive: all other assays above

CCOP(=O)(OCC)OP(=O)(OCC)OCC
not listed: [12] | [13] | [14]
inactive: all other assays above

CCOC(=O)NC(=S)Nc1ccccc1NC(=S)NC(=O)OCC
not listed: [14]
inactive: all other assays above

[As]#[In]
not listed: [14]
inactive: all other assays above

CC(=O)CCc1ccc2c(c1)OCO2
not listed: [1]
inactive: all other assays above

CCCCN(CCCCO)N=O
inactive: all assays above

CCC(C)(C)c1cc(-n2nc3ccccc3n2)c(O)c(C(C)(C)CC)c1
not listed: [13]
inactive: all other assays above

CN1CCN(C(=O)O[C@H]2c3nccnc3C(=O)N2c2ccc(Cl)cn2)CC1
not listed: [1]
inactive: all other assays above

CC(C(=O)c1ccccc1)N(C)C (stereo not given)
not listed: [12] | [13] | [14]
inactive: all other assays above

CCS(=O)(=O)CCSP(=O)(OC)OC
inactive: all assays above

O=C(NCO)NCO
not listed: [12] | [13] | [14]
inactive: all other assays above

CC(=O)C(Cl)Cl
not listed: [13] | [14]
inactive: all other assays above

CCOC(=O)CP(=O)(OCC)OCC
not listed: [13] | [14]
inactive: all other assays above

COC(=O)C(C)Oc1ccc(Oc2ccc(Cl)cc2Cl)cc1 (stereo not given)
not listed: [14]
inactive: all other assays above

CCOP(=S)(OCC)Oc1ncn(-c2ccccc2)n1
not listed: [14]
inactive: all other assays above

O=C(Cc1ccccc1)OCc1ccccc1
active: [14] 61.6 µM
not listed: [1]
inactive: all other assays above

CCOC(=O)N(C)C(=O)CSP(=S)(OCC)OCC
not listed: [12] | [13] | [14]
inactive: all other assays above

NC(=S)C(N)=S
not listed: [1]
inactive: all other assays above
